{"source": "PubChem BioAssay (NCI)", "note": "Compounds without any hit were thinned out: in the full panel of roughly 83,000, 20% have a hit.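 Assay: single dose, 48 h. Readout: percent growth (0 = no net growth; negative = cell death). Active: <10.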 Unmarked numbers belong to inactive results. The source made the active and inactive calls."}
{"test_system": "SK-MEL-5 melanoma", "experiment": "NCI-60 one-dose screen, 48 h (100 = growth as untreated, 0 = no growth, -100 = all killed)", "details": "10 µM unless noted"}
{"smiles": "CNCc1cccc2c1OCCOCCOCCN(CCN1CCOCC1)S(=O)(=O)c1ccc(cc1)-c1cnc(N)c(n1)C(=O)N2", "growth": "76.6%"}
{"smiles": "Cc1cnc(-c2ccc(-c3ccc(NC(=O)Nc4c(F)cc(F)cc4F)cc3F)c3c2C(=O)NC3)[nH]1", "growth": "38.5%"}
{"smiles": "Cc1cc(C)c(NC(=O)c2sc3nc4c(cc3c2N)CCCCCC4)c(C)c1", "growth": "57.1%"}
{"smiles": "O=C1NN(c2ccccc2)C(c2ccc3c(c2)OCO3)N2CCC[C@@H]12", "note": "(some centres not stated)", "growth": "106%"}
{"smiles": "C=C1C(=O)O[C@H]2[C@H]1CC/C(COC(=O)CCCCCCCCC(=O)OC/C1=C/CC[C@@]3(C)O[C@H]3[C@H]3OC(=O)C(=C)[C@@H]3CC1)=C\\CC[C@@]1(C)O[C@@H]21", "growth": "-32.6% (active)"}
{"smiles": "COc1ccc(C2N(c3cc(OC)c(OC)c(OC)c3)C(=O)C2(F)F)cc1F", "note": "(configuration not stated)", "growth": "8.08% (active)"}
{"smiles": "C=C1C(=O)O[C@H]2[C@H]1CC/C(COC(=O)CCCCCCC(=O)OC/C1=C/CC[C@@]3(C)O[C@H]3[C@H]3OC(=O)C(=C)[C@@H]3CC1)=C\\CC[C@@]1(C)O[C@@H]21", "growth": "36.5%"}
{"smiles": "O=c1nc(-c2ccccc2)c2cc(-c3ccc(N4CCCC4)nc3)ccc2[nH]1", "growth": "40.4%"}
{"smiles": "O=C(Nc1nc(-c2ccccc2)cs1)c1cc(-c2ccc(Br)cc2)nc2ccccc12", "growth": "54.8%"}
{"smiles": "COc1ccc2nc3c(n2c1)C(=O)C(=O)c1ccccc1-3", "growth": "-99.5% (active)"}
{"smiles": "C=C1C(=O)O[C@H]2[C@H]1CCC(/C=N/c1ncc(Br)cc1N)=C\\CC[C@@]1(C)O[C@@H]21", "growth": "39.9%"}
{"smiles": "COC(=O)c1ccc(NC(=O)CSc2nc(-c3ccc(F)cc3)nc3ccccc23)cc1", "growth": "74.3%"}
{"smiles": "COc1ccc(C2C(c3ccccc3)C(=O)N2c2cc(OC)c(OC)c(OC)c2)cc1I", "note": "(configuration not stated)", "growth": "-41% (active)"}
{"smiles": "O=[N+]([O-])c1cccc(CN(Cc2cccc([N+](=O)[O-])c2O)c2ccccc2)c1O", "growth": "90.5%"}
{"smiles": "Nc1c(C(=O)Nc2ccccn2)sc2nc3c(cc12)CCCCCC3", "growth": "9.47% (active)"}
{"smiles": "C[C@]12CC[C@@H]3c4ccc(O)cc4CC[C@H]3[C@@H]1C[C@H](O)C2", "growth": "64.9%"}
{"smiles": "COCCOCCOCc1n(Cc2ccc3ccccc3c2)c2ccccc2[n+]1Cc1ccc2ccccc2c1", "growth": "-91.9% (active)"}
{"smiles": "COc1ccc(C(=O)c2cc(F)c(F)c(OC)c2F)cc1OC(=O)CCl", "growth": "29%"}
{"smiles": "Nc1cccc(C(=O)Nc2ccc3c(O)c(N=Nc4ccc(N=Nc5ccc(S(=O)(=O)O)cc5)cc4)c(S(=O)(=O)O)cc3c2)c1", "growth": "104%"}
{"smiles": "O=C(Nc1ccccc1)NS(=O)(=O)c1c[nH]c(=S)[nH]c1=O", "growth": "104%"}
{"smiles": "CC(C)CSc1nc(Nc2ccccc2)c(C#N)c(-c2ccc(F)cc2)n1", "growth": "80.5%"}
{"smiles": "CC(C)(C#N)c1cc(F)cc(C(=O)Nc2cc(Nc3ncccc3-c3ncnc4nc[nH]c34)ccc2F)c1", "growth": "20.3%"}
{"smiles": "COc1c(O)cc2oc3cc(O[C@@H]4OC(C)[C@@H](O)[C@H](O)C4O)c(CC=C(C)C)c(O)c3c(=O)c2c1CC=C(C)C", "note": "(some centres not stated)", "growth": "91%"}
{"smiles": "O=C(CCCC(=O)Nc1ccc(-n2nnc3cc(Cl)c(Cl)cc32)cc1)Nc1ccc(-n2nnc3cc(Cl)c(Cl)cc32)cc1", "growth": "42.2%"}
{"smiles": "Cn1cc(-c2ccc3c(c2)ncn3-c2ccc(CC(=O)Nc3cc(C(C)(C)C)on3)cc2)cn1", "growth": "48.2%"}
{"smiles": "CCC1S/C(=N\\N=C(/C)c2ccc[nH]2)N(c2ccccc2)C1=O", "note": "(configuration not stated)", "growth": "79%"}
{"smiles": "CC(=O)ON1CCCC(P(=O)(OCOC(=O)C(C)(C)C)OCOC(=O)C(C)(C)C)C1=O", "note": "(configuration not stated)", "growth": "-55.7% (active)"}
{"smiles": "Cc1cccc(C)c1Nc1nnc(-c2ccc(F)cc2)o1", "growth": "98.9%"}
{"smiles": "COc1ccc(C2=NN(c3ccc(S(N)(=O)=O)cc3)C(c3ccc(Cl)cc3)C2)c(O)c1", "note": "(configuration not stated)", "growth": "75.4%"}
{"smiles": "CC(=O)Nc1nc2c(c(N)c1C#N)C(c1cccc(Cl)c1)C1=C(CCCC1=O)N2c1sc2c(c1C#N)CCCC2", "note": "(configuration not stated)", "growth": "61.5%"}
{"smiles": "C#Cc1ccccc1NC(=O)c1sc2nc3c(cc2c1N)CCCCCC3", "growth": "89.6%"}
{"smiles": "C=C(C)[C@@H]1CC[C@]2(C(=O)N3CCN(C)CC3)CC[C@]3(C)[C@H](CC[C@@H]4[C@@]5(C)C/C(=C/c6ccco6)C(=O)C(C)(C)[C@@H]5CC[C@]43C)[C@@H]12", "growth": "68.9%"}
{"smiles": "CCCCC(=O)Nc1c(C(=O)Nc2ccccc2)sc2nc3c(cc12)C(OC(=O)CCCC)CCC3", "note": "(configuration not stated)", "growth": "84.5%"}
{"smiles": "C#CC[C@@H]1C[C@]2(C)[C@H]3CC[C@@H]4[C@H]5[C@H](C(=C)C)CC[C@]5(C(=O)O)CC[C@@]4(C)[C@]3(C)CC[C@H]2C(C)(C)[C@H]1O", "growth": "74.5%"}
{"smiles": "Cc1ccc(-c2nc(C#N)c(S(=O)(=O)N(C)CCO)o2)cc1", "growth": "71.4%"}
{"smiles": "FC(F)(F)c1ccc2c(Nc3cccc(C4CC(c5ccccc5)=NN4c4ccc(Cl)cc4)c3)ccnc2c1", "note": "(configuration not stated)", "growth": "75.1%"}
{"smiles": "COc1ccc2nc(-c3ccc(OC)c(OC)c3)cc(-c3nnc(SCC(=O)Nc4ccc(/C(C)=N\\O)cc4)n3-c3ccccc3)c2c1", "growth": "71.7%"}
